# Results taken from ChEMBL document CHEMBL2218924, “A broad activity screen in support of a chemogenomic map for kinase signalling research and drug discovery” (Biochem J, 2013).
# Assays:
# [1] = molecular target: T1, Ephrin type-A receptor 3 (Homo sapiens) (UniProt P29320); conditions: at 10 µM
# T1 sequence (whole entry): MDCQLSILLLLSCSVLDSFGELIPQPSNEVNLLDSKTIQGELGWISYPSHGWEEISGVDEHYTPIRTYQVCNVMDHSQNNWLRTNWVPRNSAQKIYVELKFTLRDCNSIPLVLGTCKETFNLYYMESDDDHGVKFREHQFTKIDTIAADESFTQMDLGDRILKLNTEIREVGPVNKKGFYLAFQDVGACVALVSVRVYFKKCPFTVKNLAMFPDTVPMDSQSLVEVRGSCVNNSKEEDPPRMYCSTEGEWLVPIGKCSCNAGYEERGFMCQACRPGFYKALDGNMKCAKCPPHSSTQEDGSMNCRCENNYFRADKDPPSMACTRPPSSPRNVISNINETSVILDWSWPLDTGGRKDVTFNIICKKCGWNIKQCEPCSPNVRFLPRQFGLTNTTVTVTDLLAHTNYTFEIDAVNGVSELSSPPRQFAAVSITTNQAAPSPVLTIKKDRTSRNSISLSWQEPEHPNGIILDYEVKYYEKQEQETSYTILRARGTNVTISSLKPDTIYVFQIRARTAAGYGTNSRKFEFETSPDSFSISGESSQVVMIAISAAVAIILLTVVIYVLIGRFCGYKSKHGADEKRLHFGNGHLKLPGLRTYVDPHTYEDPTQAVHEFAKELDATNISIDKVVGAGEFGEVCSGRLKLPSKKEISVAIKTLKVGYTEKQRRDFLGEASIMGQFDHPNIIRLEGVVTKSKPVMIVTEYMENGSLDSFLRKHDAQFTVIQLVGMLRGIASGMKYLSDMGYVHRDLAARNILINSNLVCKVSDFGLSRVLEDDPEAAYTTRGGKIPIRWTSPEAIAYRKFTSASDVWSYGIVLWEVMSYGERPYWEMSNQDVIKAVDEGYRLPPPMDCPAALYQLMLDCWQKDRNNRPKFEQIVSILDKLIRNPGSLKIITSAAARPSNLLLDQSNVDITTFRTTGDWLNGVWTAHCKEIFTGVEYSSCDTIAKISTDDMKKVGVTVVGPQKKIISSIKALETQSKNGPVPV
# [2] = molecular target: Ephrin type-A receptor 4 (Homo sapiens) (UniProt P54764); conditions: at 1 µM
# [3] = molecular target: Ephrin type-A receptor 4 (Homo sapiens) (UniProt P54764); conditions: at 10 µM
# [4] = molecular target: Ephrin type-A receptor 5 (Homo sapiens) (UniProt P54756); conditions: at 1 µM
# [5] = molecular target: Ephrin type-A receptor 5 (Homo sapiens) (UniProt P54756); conditions: at 10 µM
# [6] = molecular target: Ephrin type-A receptor 7 (Homo sapiens) (UniProt Q15375); conditions: at 1 µM
# [7] = molecular target: Ephrin type-A receptor 7 (Homo sapiens) (UniProt Q15375); conditions: at 10 µM
# [8] = molecular target: T2, Ephrin type-A receptor 8 (Homo sapiens) (UniProt P29322); conditions: at 1 µM
# T2 sequence (whole entry): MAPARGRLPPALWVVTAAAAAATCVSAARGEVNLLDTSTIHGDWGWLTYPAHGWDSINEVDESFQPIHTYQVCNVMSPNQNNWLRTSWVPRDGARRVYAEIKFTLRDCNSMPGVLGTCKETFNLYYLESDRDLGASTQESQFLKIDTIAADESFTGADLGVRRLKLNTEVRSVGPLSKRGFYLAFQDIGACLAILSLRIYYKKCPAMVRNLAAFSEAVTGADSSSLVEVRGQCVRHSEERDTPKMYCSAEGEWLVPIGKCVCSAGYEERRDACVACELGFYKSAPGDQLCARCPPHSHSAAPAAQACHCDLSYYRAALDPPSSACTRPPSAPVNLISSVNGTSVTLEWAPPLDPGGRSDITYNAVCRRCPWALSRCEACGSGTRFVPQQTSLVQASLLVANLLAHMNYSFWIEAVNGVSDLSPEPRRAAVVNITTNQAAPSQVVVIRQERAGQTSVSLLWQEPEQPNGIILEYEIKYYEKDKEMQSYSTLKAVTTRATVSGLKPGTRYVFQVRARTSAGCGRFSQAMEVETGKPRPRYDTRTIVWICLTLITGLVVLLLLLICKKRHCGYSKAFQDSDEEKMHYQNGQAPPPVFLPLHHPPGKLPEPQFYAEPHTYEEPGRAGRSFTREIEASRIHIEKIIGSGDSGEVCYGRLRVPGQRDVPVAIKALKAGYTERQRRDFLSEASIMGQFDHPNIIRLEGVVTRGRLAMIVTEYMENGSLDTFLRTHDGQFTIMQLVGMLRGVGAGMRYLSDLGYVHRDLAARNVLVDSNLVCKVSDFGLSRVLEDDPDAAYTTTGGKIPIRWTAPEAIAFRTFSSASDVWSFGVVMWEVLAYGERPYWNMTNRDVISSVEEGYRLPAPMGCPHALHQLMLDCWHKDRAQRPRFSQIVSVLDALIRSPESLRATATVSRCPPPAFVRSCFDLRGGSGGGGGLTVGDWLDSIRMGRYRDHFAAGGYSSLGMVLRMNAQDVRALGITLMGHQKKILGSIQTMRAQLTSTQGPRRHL
# [9] = molecular target: T2, Ephrin type-A receptor 8 (Homo sapiens); conditions: at 10 µM
# [10] = molecular target: T3, Ephrin type-B receptor 1 (Homo sapiens) (UniProt P54762); conditions: at 1 µM
# T3 sequence (whole entry): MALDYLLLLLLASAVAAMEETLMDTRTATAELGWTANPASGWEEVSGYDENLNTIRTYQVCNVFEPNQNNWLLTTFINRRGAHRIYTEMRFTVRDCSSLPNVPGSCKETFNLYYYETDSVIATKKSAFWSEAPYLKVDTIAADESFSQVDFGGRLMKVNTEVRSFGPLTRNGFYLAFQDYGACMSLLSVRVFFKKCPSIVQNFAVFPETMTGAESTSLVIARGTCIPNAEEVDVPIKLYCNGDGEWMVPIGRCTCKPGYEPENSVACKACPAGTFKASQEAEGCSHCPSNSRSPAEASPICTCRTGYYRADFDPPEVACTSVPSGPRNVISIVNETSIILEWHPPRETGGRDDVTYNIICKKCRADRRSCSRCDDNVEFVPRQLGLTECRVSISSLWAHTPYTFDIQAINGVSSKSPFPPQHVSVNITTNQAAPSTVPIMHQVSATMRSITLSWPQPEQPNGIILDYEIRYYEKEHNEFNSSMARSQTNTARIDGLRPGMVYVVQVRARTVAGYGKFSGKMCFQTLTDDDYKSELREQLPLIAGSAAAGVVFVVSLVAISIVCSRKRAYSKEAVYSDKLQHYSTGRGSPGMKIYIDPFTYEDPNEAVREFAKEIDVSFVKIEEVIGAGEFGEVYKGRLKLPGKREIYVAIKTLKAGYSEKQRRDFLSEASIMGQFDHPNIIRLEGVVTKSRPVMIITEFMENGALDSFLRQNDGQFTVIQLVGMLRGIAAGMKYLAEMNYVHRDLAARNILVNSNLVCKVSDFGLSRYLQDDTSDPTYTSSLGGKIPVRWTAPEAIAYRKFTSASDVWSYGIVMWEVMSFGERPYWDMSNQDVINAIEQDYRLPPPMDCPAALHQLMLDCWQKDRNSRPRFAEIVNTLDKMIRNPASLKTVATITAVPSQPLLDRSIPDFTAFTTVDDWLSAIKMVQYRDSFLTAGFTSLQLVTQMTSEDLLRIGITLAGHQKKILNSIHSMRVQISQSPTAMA
# [11] = molecular target: T3, Ephrin type-B receptor 1 (Homo sapiens); conditions: at 10 µM
# [12] = molecular target: T4, Ephrin type-B receptor 2 (Homo sapiens) (UniProt P29323); conditions: at 1 µM
# T4 sequence (whole entry): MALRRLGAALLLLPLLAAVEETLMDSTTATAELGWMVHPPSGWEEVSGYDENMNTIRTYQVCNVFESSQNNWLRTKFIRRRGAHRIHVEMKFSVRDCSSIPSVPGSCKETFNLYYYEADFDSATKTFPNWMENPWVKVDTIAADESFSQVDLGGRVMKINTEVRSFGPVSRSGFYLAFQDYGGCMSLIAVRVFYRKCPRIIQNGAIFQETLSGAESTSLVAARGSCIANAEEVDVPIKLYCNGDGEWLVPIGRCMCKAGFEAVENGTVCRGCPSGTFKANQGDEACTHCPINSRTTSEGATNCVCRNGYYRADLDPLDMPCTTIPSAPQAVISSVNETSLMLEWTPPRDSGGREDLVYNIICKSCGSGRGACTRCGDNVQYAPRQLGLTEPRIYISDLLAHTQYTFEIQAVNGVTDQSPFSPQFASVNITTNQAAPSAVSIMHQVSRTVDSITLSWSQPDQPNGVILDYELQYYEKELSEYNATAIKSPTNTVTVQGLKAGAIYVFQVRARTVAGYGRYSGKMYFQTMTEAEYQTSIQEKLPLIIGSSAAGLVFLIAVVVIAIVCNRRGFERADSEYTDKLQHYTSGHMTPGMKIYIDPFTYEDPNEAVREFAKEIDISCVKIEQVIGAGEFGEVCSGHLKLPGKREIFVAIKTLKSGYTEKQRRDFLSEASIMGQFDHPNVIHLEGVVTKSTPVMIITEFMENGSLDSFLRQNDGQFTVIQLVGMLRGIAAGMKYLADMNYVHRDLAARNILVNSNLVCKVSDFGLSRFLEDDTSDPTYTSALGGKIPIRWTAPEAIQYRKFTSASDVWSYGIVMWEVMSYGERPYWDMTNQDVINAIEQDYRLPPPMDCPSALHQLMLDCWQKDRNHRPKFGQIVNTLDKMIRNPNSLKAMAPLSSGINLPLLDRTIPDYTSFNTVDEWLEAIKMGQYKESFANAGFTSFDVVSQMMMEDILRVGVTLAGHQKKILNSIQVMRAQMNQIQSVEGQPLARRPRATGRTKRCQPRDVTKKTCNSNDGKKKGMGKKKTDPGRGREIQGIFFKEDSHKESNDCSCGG
# [13] = molecular target: T4, Ephrin type-B receptor 2 (Homo sapiens); conditions: at 10 µM
# [14] = molecular target: T5, Ephrin type-B receptor 4 (Homo sapiens) (UniProt P54760); conditions: at 1 µM
# T5 sequence (whole entry): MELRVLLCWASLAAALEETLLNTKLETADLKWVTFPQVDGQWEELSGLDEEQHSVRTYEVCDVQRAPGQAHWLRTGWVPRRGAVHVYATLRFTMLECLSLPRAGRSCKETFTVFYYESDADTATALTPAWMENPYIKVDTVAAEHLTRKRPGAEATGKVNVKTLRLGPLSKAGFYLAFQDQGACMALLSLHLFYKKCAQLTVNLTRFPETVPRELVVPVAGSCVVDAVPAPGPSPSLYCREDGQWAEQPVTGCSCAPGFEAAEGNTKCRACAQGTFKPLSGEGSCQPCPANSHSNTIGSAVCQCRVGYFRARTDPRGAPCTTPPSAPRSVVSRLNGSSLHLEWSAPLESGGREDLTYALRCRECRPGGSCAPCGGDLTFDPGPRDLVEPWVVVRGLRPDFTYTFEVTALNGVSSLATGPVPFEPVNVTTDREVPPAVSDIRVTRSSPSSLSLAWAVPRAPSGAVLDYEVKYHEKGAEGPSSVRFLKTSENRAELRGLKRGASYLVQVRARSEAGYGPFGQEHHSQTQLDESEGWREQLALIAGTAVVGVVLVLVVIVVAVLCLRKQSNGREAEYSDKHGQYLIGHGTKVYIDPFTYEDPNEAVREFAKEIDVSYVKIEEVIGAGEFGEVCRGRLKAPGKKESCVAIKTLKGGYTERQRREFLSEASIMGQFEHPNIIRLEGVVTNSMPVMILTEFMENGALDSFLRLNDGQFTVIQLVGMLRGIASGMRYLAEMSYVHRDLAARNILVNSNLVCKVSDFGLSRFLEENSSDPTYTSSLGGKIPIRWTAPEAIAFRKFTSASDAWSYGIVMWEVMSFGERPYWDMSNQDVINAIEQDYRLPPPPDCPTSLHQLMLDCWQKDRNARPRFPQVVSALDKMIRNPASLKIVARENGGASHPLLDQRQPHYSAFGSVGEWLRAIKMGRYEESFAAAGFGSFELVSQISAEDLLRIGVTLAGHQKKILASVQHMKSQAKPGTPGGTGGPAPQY
# [15] = molecular target: T5, Ephrin type-B receptor 4 (Homo sapiens); conditions: at 10 µM
# [16] = molecular target: Focal adhesion kinase 1 (Homo sapiens) (UniProt Q05397); conditions: at 1 µM
# Focal adhesion kinase 1 (Homo sapiens), sequence (Q05397 2-1052 limits assumed): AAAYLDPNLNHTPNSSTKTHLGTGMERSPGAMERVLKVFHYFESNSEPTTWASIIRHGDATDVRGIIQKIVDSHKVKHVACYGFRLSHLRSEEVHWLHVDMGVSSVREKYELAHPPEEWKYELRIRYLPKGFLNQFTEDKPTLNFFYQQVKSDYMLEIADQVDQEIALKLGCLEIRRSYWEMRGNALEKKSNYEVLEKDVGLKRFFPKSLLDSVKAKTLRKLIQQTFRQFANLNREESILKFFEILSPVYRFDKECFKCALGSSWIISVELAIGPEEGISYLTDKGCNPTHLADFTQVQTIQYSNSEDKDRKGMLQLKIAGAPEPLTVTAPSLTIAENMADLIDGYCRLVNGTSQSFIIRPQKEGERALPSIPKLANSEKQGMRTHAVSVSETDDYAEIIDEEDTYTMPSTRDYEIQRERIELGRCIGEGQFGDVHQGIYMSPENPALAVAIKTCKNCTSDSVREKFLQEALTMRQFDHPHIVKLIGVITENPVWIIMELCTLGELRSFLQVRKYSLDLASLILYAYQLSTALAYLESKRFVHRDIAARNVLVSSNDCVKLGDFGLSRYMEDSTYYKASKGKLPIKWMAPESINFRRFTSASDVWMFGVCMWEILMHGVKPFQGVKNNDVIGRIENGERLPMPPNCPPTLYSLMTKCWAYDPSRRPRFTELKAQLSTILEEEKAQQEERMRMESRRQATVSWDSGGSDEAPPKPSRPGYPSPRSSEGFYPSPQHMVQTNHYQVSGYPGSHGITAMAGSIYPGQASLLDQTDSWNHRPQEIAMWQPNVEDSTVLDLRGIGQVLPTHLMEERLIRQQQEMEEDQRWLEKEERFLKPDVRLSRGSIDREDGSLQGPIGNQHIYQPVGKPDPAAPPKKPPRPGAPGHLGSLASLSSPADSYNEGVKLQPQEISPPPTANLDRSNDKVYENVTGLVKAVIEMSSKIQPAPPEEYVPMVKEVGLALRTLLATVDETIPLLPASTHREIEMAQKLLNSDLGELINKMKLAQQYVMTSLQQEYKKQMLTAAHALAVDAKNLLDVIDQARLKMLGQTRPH
# Ephrin type-A receptor 7 (Homo sapiens), sequence (Q15375 28-998 limits assumed): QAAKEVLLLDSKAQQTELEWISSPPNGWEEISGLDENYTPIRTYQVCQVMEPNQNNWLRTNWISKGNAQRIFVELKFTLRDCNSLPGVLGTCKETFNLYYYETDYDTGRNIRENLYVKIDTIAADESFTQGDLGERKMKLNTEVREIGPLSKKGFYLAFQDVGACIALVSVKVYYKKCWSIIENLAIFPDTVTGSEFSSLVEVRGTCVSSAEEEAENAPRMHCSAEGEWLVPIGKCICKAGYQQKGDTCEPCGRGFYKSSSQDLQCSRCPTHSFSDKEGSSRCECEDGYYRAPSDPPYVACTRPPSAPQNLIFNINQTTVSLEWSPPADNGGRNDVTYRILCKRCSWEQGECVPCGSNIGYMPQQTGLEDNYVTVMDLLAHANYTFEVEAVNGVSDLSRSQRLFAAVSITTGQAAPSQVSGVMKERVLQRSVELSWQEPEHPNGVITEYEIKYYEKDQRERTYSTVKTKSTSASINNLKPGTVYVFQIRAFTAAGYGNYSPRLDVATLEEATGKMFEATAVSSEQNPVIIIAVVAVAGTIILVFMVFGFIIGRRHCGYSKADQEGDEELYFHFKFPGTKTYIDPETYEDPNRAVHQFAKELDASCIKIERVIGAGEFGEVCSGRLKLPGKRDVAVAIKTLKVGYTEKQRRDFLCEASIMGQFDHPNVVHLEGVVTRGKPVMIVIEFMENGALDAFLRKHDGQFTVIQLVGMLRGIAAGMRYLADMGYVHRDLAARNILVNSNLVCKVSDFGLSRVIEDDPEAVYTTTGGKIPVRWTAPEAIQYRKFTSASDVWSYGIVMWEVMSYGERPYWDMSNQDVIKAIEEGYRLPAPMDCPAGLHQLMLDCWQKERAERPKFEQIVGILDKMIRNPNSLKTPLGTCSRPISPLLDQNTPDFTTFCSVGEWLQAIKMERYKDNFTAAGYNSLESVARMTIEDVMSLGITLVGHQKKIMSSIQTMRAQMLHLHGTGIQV
# Ephrin type-A receptor 5 (Homo sapiens), sequence (P54756 whole entry): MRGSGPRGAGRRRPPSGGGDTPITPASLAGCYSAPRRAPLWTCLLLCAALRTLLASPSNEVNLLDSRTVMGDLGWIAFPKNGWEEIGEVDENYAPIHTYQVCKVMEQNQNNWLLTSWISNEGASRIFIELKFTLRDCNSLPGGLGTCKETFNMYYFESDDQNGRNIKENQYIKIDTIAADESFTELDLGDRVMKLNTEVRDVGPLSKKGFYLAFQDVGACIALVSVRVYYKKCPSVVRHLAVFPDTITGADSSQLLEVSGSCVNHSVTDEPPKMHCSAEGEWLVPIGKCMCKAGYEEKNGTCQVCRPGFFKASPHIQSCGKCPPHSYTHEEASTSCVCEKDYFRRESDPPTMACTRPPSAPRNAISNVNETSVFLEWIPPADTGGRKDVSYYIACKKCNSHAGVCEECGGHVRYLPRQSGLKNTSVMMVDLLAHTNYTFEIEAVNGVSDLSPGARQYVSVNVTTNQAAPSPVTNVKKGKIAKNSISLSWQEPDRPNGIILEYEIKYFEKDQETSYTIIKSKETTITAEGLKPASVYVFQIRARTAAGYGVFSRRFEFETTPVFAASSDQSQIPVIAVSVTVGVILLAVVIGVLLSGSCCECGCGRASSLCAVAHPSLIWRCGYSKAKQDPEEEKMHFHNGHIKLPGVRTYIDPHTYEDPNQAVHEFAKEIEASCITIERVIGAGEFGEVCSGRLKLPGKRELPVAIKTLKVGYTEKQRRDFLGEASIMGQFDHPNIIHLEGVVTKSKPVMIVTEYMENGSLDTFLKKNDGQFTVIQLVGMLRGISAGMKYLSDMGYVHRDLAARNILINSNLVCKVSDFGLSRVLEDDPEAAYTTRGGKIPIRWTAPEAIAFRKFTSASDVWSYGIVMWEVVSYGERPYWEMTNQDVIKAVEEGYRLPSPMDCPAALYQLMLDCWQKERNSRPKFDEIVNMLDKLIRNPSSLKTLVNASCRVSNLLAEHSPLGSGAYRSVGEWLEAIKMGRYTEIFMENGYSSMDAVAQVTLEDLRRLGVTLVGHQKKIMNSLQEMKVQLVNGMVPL
# Ephrin type-A receptor 4 (Homo sapiens), sequence (P54764 whole entry): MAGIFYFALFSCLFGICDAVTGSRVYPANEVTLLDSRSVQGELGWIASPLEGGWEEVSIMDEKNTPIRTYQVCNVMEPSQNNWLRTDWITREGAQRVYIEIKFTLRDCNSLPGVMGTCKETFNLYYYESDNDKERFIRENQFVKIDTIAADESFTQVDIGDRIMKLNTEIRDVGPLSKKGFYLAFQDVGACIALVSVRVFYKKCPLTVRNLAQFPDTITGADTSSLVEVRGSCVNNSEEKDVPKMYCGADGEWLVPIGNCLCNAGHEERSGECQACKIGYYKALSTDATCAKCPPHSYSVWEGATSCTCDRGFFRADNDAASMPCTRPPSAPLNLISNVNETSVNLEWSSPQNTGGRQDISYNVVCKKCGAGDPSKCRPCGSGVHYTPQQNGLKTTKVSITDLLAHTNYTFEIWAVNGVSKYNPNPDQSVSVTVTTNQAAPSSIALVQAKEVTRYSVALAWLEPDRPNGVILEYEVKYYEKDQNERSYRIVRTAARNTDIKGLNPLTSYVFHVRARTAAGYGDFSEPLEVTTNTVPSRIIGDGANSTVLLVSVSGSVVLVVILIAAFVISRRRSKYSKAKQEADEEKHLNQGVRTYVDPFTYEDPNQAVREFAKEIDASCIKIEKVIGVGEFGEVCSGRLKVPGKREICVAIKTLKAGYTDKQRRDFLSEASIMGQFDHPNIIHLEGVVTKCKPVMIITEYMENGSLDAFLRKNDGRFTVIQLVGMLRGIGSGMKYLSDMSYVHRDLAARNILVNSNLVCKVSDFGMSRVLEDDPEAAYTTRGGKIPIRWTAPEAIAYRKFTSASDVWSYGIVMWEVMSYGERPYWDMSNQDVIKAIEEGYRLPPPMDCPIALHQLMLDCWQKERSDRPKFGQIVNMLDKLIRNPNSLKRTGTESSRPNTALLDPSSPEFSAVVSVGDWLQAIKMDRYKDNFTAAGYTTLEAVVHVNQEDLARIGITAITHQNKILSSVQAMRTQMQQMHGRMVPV
smiles,measurement,setting,value
CC(C)[C@H](CO)Nc1nc(Nc2cccc(Cl)c2)c2ncn(C(C)C)c2n1,residual activity,[1],31%
same,residual activity,[2],95%
same,residual activity,[3],47%
same,residual activity,[4],83%
same,residual activity,[5],14%
same,residual activity,[6],76%
same,residual activity,[7],28%
same,residual activity,[8],85%
same,residual activity,[9],46%
same,residual activity,[10],63%
same,residual activity,[11],15%
same,residual activity,[12],71%
same,residual activity,[13],3%
same,residual activity,[14],37%
same,residual activity,[15],4%
same,residual activity,[16],65%
